Test results reported in PubChem BioAssay (NCI).
Compounds without any hit were thinned out: in the full panel of roughly 83,000, 20% have a hit.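 Single-concentration screen, 48 h exposure, 96-well plates. Endpoint: percent growth. Below 10 = active.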 Activity calls are given as the source filed them.

Tests used:
Assay in all cases: NCI-60 one-dose screen, 48 h (100 = growth as untreated, 0 = no growth, -100 = all killed)
[1] = tested on: DU-145 prostate; conditions: 10 µM unless noted
[2] = tested on: K-562 leukemia; conditions: 10 µM unless noted
[3] = tested on: MALME-3M melanoma; conditions: 10 µM unless noted
[4] = tested on: MDA-MB-231 breast; conditions: 10 µM unless noted
[5] = tested on: RXF 393 renal; conditions: 10 µM unless noted
[6] = tested on: SF-268 CNS; conditions: 10 µM unless noted
[7] = tested on: SF-295 CNS; conditions: 10 µM unless noted
[8] = tested on: SF-539 CNS; conditions: 10 µM unless noted
[9] = tested on: UACC-257 melanoma; conditions: 10 µM
[10] = tested on: M14 melanoma; conditions: 10 µM unless noted
[11] = tested on: HCT-15 colon; conditions: 10 µM unless noted
[12] = tested on: HT29 colon; conditions: 10 µM unless noted
[13] = tested on: SNB-75 CNS; conditions: 10 µM unless noted
[14] = tested on: SNB-19 CNS; conditions: 10 µM unless noted
[15] = tested on: U251 CNS; conditions: 10 µM unless noted
[16] = tested on: PC-3 prostate; conditions: 10 µM unless noted
[17] = tested on: SK-MEL-5 melanoma; conditions: 10 µM unless noted
[18] = tested on: UACC-62 melanoma; conditions: 10 µM unless noted
[19] = tested on: LOX IMVI melanoma; conditions: 10 µM unless noted
[20] = tested on: SK-MEL-28 melanoma; conditions: 10 µM unless noted

Measured: growth

O=C(CNc1ccc(Cl)cc1)Nc1ccc(-c2nc3ccccc3s2)cc1
active: [3] -30.5% | [11] -13.9% | [19] -41%
inactive: [1] 70.2% | [2] 11.9% | [4] 37.6% | [5] 84.2% | [6] 24.1% | [7] 94.6% | [8] 78.1% | [9] 90.9% | [10] 44.2% | [12] 47.9% | [13] 60.1% | [14] 63.6% | [15] 26.3% | [16] 85.3% | [17] 25% | [18] 30.1% | [20] 99.5%

O=C(CN1CCN(c2cc3c(cc2F)c(=O)c(C(=O)O)cn3C2CC2)CC1)Nc1ccc(C(=O)/C=C/c2ccccc2)cc1
active: [19] 5.67%
inactive: [1] 43.1% | [2] 14.2% | [3] 51% | [4] 55.1% | [5] 41.7% | [6] 37% | [7] 15.2% | [8] 26.2% | [9] 61.1% | [10] 31.8% | [11] 56.8% | [12] 11.4% | [13] 61.8% | [14] 40.3% | [15] 14.9% | [16] 55.2% | [17] 13.6% | [18] 35.5% | [20] 85.7%

O=C(O)Cc1ccc2c(c1)Cc1cccnc1O2
inactive: [1] 107% | [2] 114% | [3] 98.5% | [4] 111% | [5] 91.2% | [6] 103% | [7] 108% | [8] 99.7% | [9] 106% | [10] 103% | [11] 103% | [12] 99.8% | [13] 87.9% | [14] 107% | [15] 102% | [16] 101% | [17] 99.5% | [18] 109% | [19] 100% | [20] 109%

N=C(N)c1ccc(-c2ccc(-c3ccc(Cl)cc3)o2)nc1
active: [1] -98.4% | [3] -66.4% | [4] -90% | [5] -98.1% | [6] -95.6% | [7] -85.4% | [8] -92.4% | [9] -89% | [10] -88.3% | [11] -75.1% | [12] -92.9% | [13] -97.8% | [14] -87.2% | [15] -98.1% | [16] -90% | [17] -98.8% | [18] -96.8% | [19] -90.4% | [20] -94.2%
inactive: [2] 112%

O=C(COc1ccccc1)N1N=C(c2ccc(Cl)cc2)CC1c1c[nH]c2ccccc12 (stereo not given)
inactive: [1] 92% | [2] 71.2% | [3] 74.1% | [4] 47.7% | [5] 103% | [6] 71.9% | [7] 92.1% | [8] 87.1% | [9] 89.1% | [10] 83.1% | [11] 62.1% | [12] 90.4% | [13] 66.6% | [14] 93.3% | [15] 58% | [16] 63.2% | [17] 85.5% | [18] 70.9% | [19] 59.1% | [20] 104%

NCCSC(c1ccccc1)(c1ccccc1)c1ccccc1
active: [1] -1.74% | [2] 3.65% | [4] -24.2% | [5] -7.93% | [7] -45.9% | [8] -46.1% | [10] -9.88% | [12] 0.695%
inactive: [3] 27.5% | [6] 27.4% | [9] 47.7% | [11] 24.9% | [13] 12.5% | [14] 53.3% | [15] 14.1% | [16] 19.4% | [17] 11.9% | [18] 29.5% | [19] 25.9% | [20] 43%

O=C(Nc1ccc(OCc2nnc(-c3ccc(Cl)cc3)o2)c(F)c1)Nc1ccc(Cl)c(Cl)c1
active: [13] 6.81%
inactive: [1] 34.4% | [2] 67.3% | [3] 33.4% | [4] 26.3% | [5] 50.7% | [6] 53.3% | [7] 62.5% | [8] 45% | [9] 74.4% | [10] 61.5% | [11] 48.4% | [12] 32.8% | [14] 71.8% | [15] 46.8% | [16] 44.4% | [17] 75.6% | [18] 60.9% | [19] 24.5% | [20] 61.5%

C[C@]12CC[C@@H]3c4cc(O)c(O)cc4CC[C@H]3[C@@H]1CC[C@@H]2O
inactive: [1] 39.1% | [3] 16.8% | [4] 48.1% | [5] 28.7% | [6] 46.7% | [7] 35% | [9] 31.2% | [10] 23.4% | [11] 30% | [12] 96.4% | [14] 66.1% | [15] 35.8% | [16] 58.6% | [17] 26.5% | [18] 33.8% | [19] 40% | [20] 39.6%
active: [2] 7.32% | [8] -1.85% | [13] -14.5%

Cc1cc2c(c(=O)o1)C(c1ccc(OC(=O)N3CCOCC3)cc1)C(C#N)=C(N)O2 (stereo not given)
inactive: [1] 112% | [2] 98.6% | [3] 126% | [4] 116% | [5] 114% | [6] 114% | [7] 100% | [8] 96.5% | [9] 98.2% | [10] 110% | [11] 101% | [12] 104% | [13] 95.6% | [14] 101% | [15] 100% | [16] 103% | [17] 103% | [18] 108% | [19] 96.4% | [20] 110%

CC[C@]1(O)C[C@@H]2CN(Cc3c([nH]c4ccccc34)[C@@](C(=O)OC)(c3cc4c(cc3OC)N(C)[C@H]3[C@@](O)(C(=O)OC)[C@H](OC(C)=O)[C@]5(CC)[C@@H]6C[C@@H]6CN6CC[C@]43[C@@H]65)C2)C1
inactive: [2] 11.8% | [3] 38% | [5] 15.2% | [6] 28.1% | [9] 71.7% | [11] 60.7% | [13] 10.1% | [14] 51.7% | [16] 14% | [18] 34% | [19] 19.1% | [20] 64.4%
active: [1] 7.39% | [4] 0.275% | [7] -13.9% | [8] -0.324% | [10] -23.2% | [12] -2.26% | [15] 6.95% | [17] 2.99%

CCn1c(=O)c2c(=O)c3c4c(oc3oc2c2ccccc21)C(=O)c1ccccc1C4=O
inactive: [1] 92.4% | [2] 28.6% | [3] 113% | [5] 106% | [6] 84.3% | [7] 95.1% | [8] 89.9% | [9] 90.6% | [10] 89.8% | [11] 79.6% | [12] 63% | [13] 120% | [14] 90.2% | [15] 57.7% | [16] 42.4% | [17] 67.4% | [18] 64% | [19] 32.4% | [20] 107%
active: [4] 6.33%

COc1ccc([N+](=O)[O-])c(/C=C/C(=O)c2ccccn2)c1
inactive: [1] 28.5% | [2] 21% | [3] 91% | [4] 86.2% | [5] 74.1% | [6] 89.1% | [7] 133% | [8] 95.2% | [9] 96.9% | [10] 104% | [11] 57.5% | [12] 58.8% | [13] 67.2% | [14] 97.6% | [15] 42.2% | [16] 82.1% | [17] 90% | [18] 94.7% | [19] 41% | [20] 100%

Cc1ccc(C(=O)c2sc3nc4c(cc3c2N)CCCC4)c(C)c1
inactive: [2] 11.9% | [3] 27% | [4] 21.3% | [6] 44.1% | [9] 57.6% | [10] 30.6% | [11] 29.8% | [14] 51.5% | [15] 21.2% | [17] 24.6% | [18] 24.3% | [19] 30.6% | [20] 55%
active: [1] 6.18% | [5] -16% | [7] -4.3% | [8] -25% | [12] 9.13% | [13] -14.3% | [16] 5.81%

Clc1nc(-c2cccnc2)nc2sc3c(c12)CCCCCC3
inactive: [1] 109% | [2] 101% | [3] 103% | [4] 97.7% | [5] 116% | [6] 95.7% | [7] 92.9% | [8] 96.6% | [9] 93.1% | [10] 107% | [11] 98.9% | [12] 100% | [13] 91.3% | [14] 96.2% | [15] 91.3% | [16] 94.7% | [17] 96.8% | [18] 91.3% | [19] 100% | [20] 104%

CN(C)c1ncc(-c2ccc(C(F)(F)F)cc2)c(NC2CCCCCC2)n1
inactive: [1] 84.9% | [2] 28.2% | [4] 83.4% | [5] 78.8% | [6] 80.8% | [7] 32.7% | [8] 97.3% | [9] 38.1% | [10] 44.5% | [11] 77.4% | [12] 34.4% | [13] 78.2% | [14] 71.8% | [15] 40.1% | [16] 22% | [17] 39.6% | [18] 31.4% | [19] 66.2% | [20] 48.9%
active: [3] 5.4%

COc1cc(OC)c(C(=O)/C=C/c2ccc(C#N)cc2)c(OC)c1
inactive: [1] 18.3% | [3] 44.2% | [4] 22.2% | [5] 15.9% | [6] 21% | [9] 30.8% | [13] 14.1% | [14] 16.7% | [15] 12.6% | [16] 37.4% | [18] 26.5% | [20] 39.2%
active: [2] 9.68% | [7] 8.32% | [8] 2.95% | [10] 1.79% | [11] 9.66% | [12] 3.67% | [17] 8.04% | [19] 6.31%
